Inconclusive results are not listed. Values without a mark were called inactive. Active and inactive are the calls of the source. Calls come from the whole dose curve; as a rule, active = well fitted inhibition curve with a large enough effect; inconclusive = small, poorly fitted or top-dose-only effect; inactive = flat fitted curve, though single readings scatter.
Experiment: P-glycoprotein substrates identified in KB-8-5-11 adenocarcinoma cell line, qHTS therapeutic library screen (AID 1346987); note: nearly all actives have a fitted effect of over 65% in size
Settings: KB-8-5-11 (P-gp overexpressing) viability, CellTiter-Glo, 72 h; series mostly up to 44.5 µM; activity change, negative = cytotoxicity: at the top concentration
Method in brief: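 P-gp-mediated resistance screen: KB-8-5-11 cells treated 72 h with compounds in dose-response. CellTiter-Glo viability.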
% is set by controls: 0 for no effect and ±100 for the full control effect.

| SMILES | activity change, negative = cytotoxicity | Potency | outcome |
| --- | --- | --- | --- |
| COc1ccc(-n2c(C)c([N+](=O)[O-])c3ccc(O)cc32)cc1 | 2.7% | – | – |
| C[C@]12CCC3c4ccc(O)cc4CCC3C1CCC2=O (some centres undefined) | -10.6% | – | – |
| CCC(=O)O[C@]1(C(=O)CO)CC[C@H]2[C@@H]3CCC4=CC(=O)CC[C@]4(C)[C@@H]3CC[C@@]21C | 0.984% | – | – |
| Cc1ccc(C(=O)Nc2cccc(C(F)(F)F)c2)cc1Nc1nc(-c2cccnc2)nc2c1cnn2C | -11.4% | – | – |
| Cc1ccccc1C(C(=O)NC1CCCCC1)N(C(=O)Cn1ccnc1C)c1cccc(F)c1 (centres undefined) | – | inactive | – |
| CCS(=O)(=O)N1CC(CC#N)(n2cc(-c3ncnc4[nH]ccc34)cn2)C1 | – | inactive | – |
| CC1(C)CCC2=C(O1)c1ccccc1C(=O)C2=O | -10.5% | – | – |
| N[C@H](CSC(c1ccccc1)(c1ccccc1)c1ccccc1)C(=O)O | – | – | inactive |
| CN1C[C@H]2c3ccccc3Oc3ccc(Cl)cc3[C@@H]2C1 | -17% | – | – |
| Cn1cc(C=C2C(=O)Nc3cccnc32)c2ccccc21 | 0.786% | – | – |
| CCn1c(C(=O)N(C2CC2)C2CC2)cc2c3c(ncn3C)c(Nc3cc(C)n(C)n3)nc21 | -7.78% | – | – |
| CC(=O)Oc1cc2c(s1)CCN(C(C(=O)C1CC1)c1ccccc1F)C2 (centres undefined) | -0.369% | – | – |
| COCCOC(=O)C1=C(C)NC2=C(C(=O)CC(c3ccccc3OC)C2)C1c1cccc(O)c1 (centres undefined) | – | inactive | – |
| CC(=Cc1ccccc1)C=C1SC(=S)N(CC(=O)O)C1=O | – | – | inactive |
